Only some compounds are listed: those with a hit (about 7.9% of all), similar ones and a draw of the others.
MCF10A rerep: induces DNA re-replication in MCF 10a normal breast cells | Potency, µM (doses to about 46.1 µM), for the others: at the top dose activity, positive = re-replication, usual class: activators | 2.9% of 350,000 active | MCF 10A DNA re-replication, Hoechst nuclear intensity, 48 h; further: % of control where 0% means no effect; nearly all actives have a fitted effect of over 50% in size
HT1080-NT tox: kills 2HG-producing HT-1080-NT fibrosarcoma cells; HT-1080-NT fibrosarcoma viability, CellTiter-Glo ATP luminescence, 48 h; Potency, µM (doses to about 46.1 µM), inactives show at the highest dose activity, negative = less viability, actives largely listed as cytotoxic; 1.6% of 360,000 active;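 further: NT is the 2HG producing partner of a matched IDH1 knockdown line; 0% = DMSO-treated cells and -100% = media-only wells without cells; nearly all actives have a fitted effect of over 55% in size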
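Viability by CellTiter-Glo luminescence after 48 h compound exposure at 37C of HT-1080-NT cells (750/well, RPMI, 5% FBS). % activity scaled between DMSO wells and medium-only wells, then curve-fitted and categorized by curve class.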
SW480 rereplic: DNA re-replication induction in SW480 cells; SW480 DNA re-replication, Hoechst DNA content imaging, 48 h; Potency, µM (series often up to 46.1 µM), without a hit: at the top dose re-replication activation, usual class: activators; 1.8% of 340,000 active; further: % of control where 0% means no effect; nearly all actives have a fitted effect of over 55% in size
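Image-based DNA-content assay: after two days of treatment, nuclei were labelled with the DNA dye Hoechst and imaged, and hits were compounds raising the count of nuclei showing high fluorescence intensity.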
KB-V1 MDR tox: KB-V1 MDR subline cytotoxicity | Potency, µM (titrated, usually from 46.1 µM), most hits filed as cytotoxic | KB-V1 MDR cells viability, CellTiter-Glo, 72 h | 3.4% of 400,000 active; further: on the % scale 0 is the no-effect control and ±100 the full control effect; nearly all actives have a fitted effect of over 60% in size
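Compound-treated KB-V1 multidrug-resistant cells, 72 h, 37 degrees C; viability by CellTiter-Glo. Fitted qHTS curves give the values.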
HT1080 IDH1KD tx: HT-1080 IDH1 knockdown cell toxicity (counter line); HT-1080 IDH1 knockdown viability, ATP luminescence, 48 h; Potency, µM (doses to about 46.1 µM), for the others: at the top dose activity, negative = toxicity, usual class: cytotoxic; 2% of 360,000 active; AID 686971;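 further: 0% = DMSO wells and -100% = cell-free medium wells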
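IDH1KD HT-1080 cells, 750/well, RPMI + 5% FBS; compound pinned after 2 h settling; 48 h, 37 °C; CellTiter-Glo luminescence; % activity normalised to DMSO and no-cell wells; curves fitted, classed by r2 and efficacy.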
KB-3-1 tox: kills parental KB-3-1 adenocarcinoma cells. 1.4% of 400,000 active. Potency, µM (titrated, usually from 46.1 µM), most hits filed as cytotoxic. KB-3-1 viability, CellTiter-Glo ATP luminescence, 72 h; further: on the % scale 0 is the no-effect control and ±100 the full control effect; nearly all actives have a fitted effect of over 60% in size
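Multi-concentration cytotoxicity screen in KB-3-1 cells grown in DMEM lacking phenol red with 10% FBS. After 72 h at 37 °C with compound, ATP-dependent luminescence was recorded.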
* hit, by the source's call; [ ] = dose if it differs, or a comment. The call rests on the fitted dose curve; in most records, active means well fitted curve in the direction sought with a large enough effect; inconclusive means small, poorly fitted or top-dose-only effect, or another doubt; inactive means no such curve, though single readings can be large; an effect the other way counts as inactive or inconclusive. Potency means the concentration at half of the fitted maximal effect.

What do the screens show for `COc1cccc(C(=O)N2CCN(C(=O)c3cccc4ccccc34)CC2)c1OC`?
MCF10A rerep: -5.2%; HT1080-NT tox: 6.0%; SW480 rereplic: -4.0%; KB-V1 MDR tox: inactive; HT1080 IDH1KD tx: 7.1%; KB-3-1 tox: inactive

How did C[n+]1ccc(/C=C/c2cccs2)cc1 do in these assays?
MCF10A rerep: -21.0%; HT1080-NT tox: -20.1%; SW480 rereplic: -2.9%; KB-V1 MDR tox: inactive; HT1080 IDH1KD tx: inconclusive; KB-3-1 tox: inconclusive

How did Nc1cccc2c1C(=O)N(C(=O)/C=C/c1cccc(Br)c1)C2=O do in these assays?
MCF10A rerep: 20.6µM*; HT1080-NT tox: inconclusive; SW480 rereplic: inconclusive; KB-V1 MDR tox: inconclusive; HT1080 IDH1KD tx: inconclusive; KB-3-1 tox: inactive

What do the screens show for `Cc1cc(C(=O)Nc2sc3c(c2C#N)CCCC3)no1`?
MCF10A rerep: inconclusive; HT1080-NT tox: inconclusive; SW480 rereplic: 11.6µM*; KB-V1 MDR tox: inconclusive; HT1080 IDH1KD tx: inconclusive; KB-3-1 tox: inconclusive

What do the screens show for `Nc1ccccc1N1C(=O)c2cccc3cccc(c23)C1=O`?
MCF10A rerep: 8.2µM*; HT1080-NT tox: -3.5%; SW480 rereplic: 18.4µM*; KB-V1 MDR tox: inconclusive; HT1080 IDH1KD tx: -2.1%; KB-3-1 tox: inactive

What do the screens show for `CCOc1ccc(NC(=S)Nc2ccc3nsnc3c2)cc1`?
MCF10A rerep: inconclusive; HT1080-NT tox: -13.7%; SW480 rereplic: 20.6µM*; KB-V1 MDR tox: inactive; HT1080 IDH1KD tx: -1.4%; KB-3-1 tox: inactive

What do the screens show for `Cc1cc(/C=C/c2ccccc2)nc2ccccc12`?
KB-V1 MDR tox: inconclusive; KB-3-1 tox: inactive

Results for Cc1ccc(N(CC(=O)NCCSc2nc3ccccc3s2)S(=O)(=O)c2ccccc2)c(C)c1 ?
MCF10A rerep: 7.4%; HT1080-NT tox: -7.3%; SW480 rereplic: 17.8%; KB-V1 MDR tox: 8.2µM*; HT1080 IDH1KD tx: -20.3%; KB-3-1 tox: inconclusive

What do the screens show for `Cc1ccc(N(C)S(=O)(=O)c2cccc(C(=O)Nc3nc4ccccc4[nH]3)c2)cc1`?
MCF10A rerep: inconclusive; HT1080-NT tox: -3.9%; SW480 rereplic: inconclusive; KB-V1 MDR tox: 2.31µM*; HT1080 IDH1KD tx: -27.2%; KB-3-1 tox: inconclusive

Results for CC(=O)N1CCN(c2ccc(NC(=O)c3ccco3)cc2Cl)CC1 ?
MCF10A rerep: 8.2%; HT1080-NT tox: -3.8%; SW480 rereplic: -3.6%; KB-V1 MDR tox: inactive; HT1080 IDH1KD tx: -2.8%; KB-3-1 tox: inactive

How did S=C(NCCN(C1CCCCC1)C1CCCC1)Nc1cccc(Cl)c1 do in these assays?
MCF10A rerep: inconclusive; HT1080-NT tox: 16.4µM*; SW480 rereplic: inconclusive; KB-V1 MDR tox: inconclusive; HT1080 IDH1KD tx: 16.4µM*; KB-3-1 tox: inconclusive

What do the screens show for `Cc1ccc(/C=N/NC(=O)c2ccoc2C)o1`?
MCF10A rerep: 12.6%; HT1080-NT tox: 7.7%; SW480 rereplic: 0.7%; KB-V1 MDR tox: inconclusive; HT1080 IDH1KD tx: 14.5%; KB-3-1 tox: inactive

What do the screens show for `O=C(O)c1cc(-c2cccnc2)nc2ccc(Br)cc12`?
MCF10A rerep: -17.1%[9.22 µM]; HT1080-NT tox: -1.3%; SW480 rereplic: 2.3%; KB-V1 MDR tox: inactive; HT1080 IDH1KD tx: 14.2%; KB-3-1 tox: inactive
